KKLEB tox = counter-screen for CF NF-kB inhibitors: cytotoxicity; KKLEB CF airway cells viability, ATPlite luminescence, overnight; active compounds read low; cells stimulated with P. aeruginosa culture filtrate; activity change (cytotoxicity), % at 5 µM; hit rate 0.36% among 360,000; AID 602141;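 active = corrected activity change at or below -50% at 5 µM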
CF NFkB inh = inhibitors of cystic fibrosis induced NF-kB | KKLEB NF-kB-GFP reporter, PAF-induced, GFP fluorescence overnight | inhibition, % at 5 µM | hit rate 0.86% among 360,000 | AID 588850;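 active = at least 50% inhibition at 5 µM, scaled per plate between neutral and stimulator controls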;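 also: PAF is a Pseudomonas aeruginosa culture filtrate used as stimulus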
HIF-2a inh = inhibitors of HIF-2a | 786-0 RCC cells HIF-2a reporter, luciferase luminescence, overnight | inhibition, % at 18.8 µM | hit rate 0.72% among 360,000 | AID 624352;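 active = inhibition of the luminescence signal of 40% or more relative to plate controls, in a single-dose primary screen at 18.75 µM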
Peg3 promoter = reduces Peg3 promoter-driven luciferase expression in HeLa. inhibition, % at 20 µM. HeLa PEG-Prom luciferase reporter, luminescence, overnight. hit rate 1.7% among 360,000. AID 588405;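 active = inhibition of at least 50% at 20 µM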
EBV LMP1 NFkB = inhibitors of Epstein-Barr LMP1-induced NF-kappaB reporter; inhibition, % at 12.5 µM; LMP1-induced NF-kappaB luciferase reporter cells, luminescence; hit rate 0.69% among 350,000; in the data active = inhibition above about 41%
Shn3 inh set2 = reduces Shn3 3'UTR luciferase signal in osteoblasts | AID 588674 | Clone20 osteoblast Shn3 3'UTR firefly luciferase, 24 h | inhibition, % at 12.5 µM | hit rate 0.52% among 360,000;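 active = mean inhibition of at least 75% with every replicate also reaching 75%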
Large screens that a line does not name were inactive. In the library only some 2.9% were active in any assay of this set; here they are far more common.

O=C(O)c1ccccc1NS(=O)(=O)c1cccc(-n2sc3ccccc3c2=O)c1	CF NFkB inh 86
Cc1cccc(CS(=O)(=O)c2cn(CC(=O)N3CCOCC3)c3ccccc23)c1	none
COc1ccc(-n2cnc3c(cnn3CCC#N)c2=N)cc1	EBV LMP1 NFkB 85
S=C(NCc1ccncc1)NC1CCCCC1	none
Cc1cc(OCC(=O)Nc2cnn(CCCC(=O)O)c2)ccc1Cl	EBV LMP1 NFkB 59.0
C[C@H](NC(=O)c1[nH]cnc1C(=O)N[C@H](C)c1ccccc1)c1ccccc1	none
COc1ccc(S(=O)(=O)N2CCC(C(=O)NC3CC3)CC2)cc1C	none
COc1ccc(C(=O)N2CCC(NC(=O)C(Cc3ccccc3OC)NC(C)=O)CC2)cc1 (centres undefined)	none
O=C(CNC(=S)N(Cc1ccccc1)Cc1ccccc1F)NCc1ccc(Cl)cc1	Peg3 promoter 52
Cc1cc(OCC(=O)Nc2cnn(CCCC(=O)O)c2)ccc1[N+](=O)[O-]	none
Cc1ccc2nc3c(cc(C(=O)NCCc4ccccc4)c(=N)n3CCN3CCOCC3)c(=O)n2c1	none
CNS(=O)(=O)c1ccc2c(c1)NC(=O)C1CCCN21 (centres undefined)	Peg3 promoter 81
COc1cccc(OC)c1C(=O)Nc1ccccc1N1CCCCC1	none
Cc1ccccc1C(=O)NNC(=O)CCCCC(=O)NNC(=O)c1ccccc1C	none
Cc1ccc(S(=O)(=O)Nc2ccc(O)c3ncccc23)cc1	Shn3 inh set2 92
c1ccc(CNc2nc(N3CCN(Cc4ccccc4)CC3)nc3ccccc23)cc1	Peg3 promoter 64.7 (no result: EBV LMP1 NFkB)
CCCCCc1ccc(OCCC[n+]2ccccc2)c(CCCCC)c1	KKLEB tox -91, CF NFkB inh 85, Peg3 promoter 107, Shn3 inh set2 inconclusive
O=C(Nc1nc2c(s1)CCCC2)c1ccc(S(=O)(=O)N2CCCc3ccccc32)cc1	none
CCCCN1CC(COCc2ccccc2)Oc2cccc(Oc3ccc(C)cc3)c2S1(=O)=O (centres undefined)	Shn3 inh set2 87
CCN1CCN(Cc2ccc(NC(=O)c3cc(NC(=O)c4nccnc4N)cc(OC)c3)cc2C(F)(F)F)CC1	none
CC1=NN(c2ccccc2)C(=O)/C1=C\c1cn(-c2ccccc2)nc1C	none
COc1ccc(S(=O)(=O)NCC(c2cccnc2)N2CCN(c3ccc(F)cc3)CC2)cc1C (centres undefined)	EBV LMP1 NFkB 82
Cc1ccccc1Nc1nc(N)nc(COC(=O)c2ccccc2)n1	none
ON=C1c2ccccc2-c2ccc(O)cc21	none
Nc1ccc(-c2cnc(N)c(C(=O)c3cccnc3)n2)cn1	CF NFkB inh 81, EBV LMP1 NFkB 67
CC(C)NCC(O)COc1cccc2ccccc12 (centres undefined)	EBV LMP1 NFkB 52
COc1ccc(-c2nc3ccccn3c2Cl)cc1	none
C/C(=N\NC(=O)C1(C)CC1(Br)Br)c1cccc(NC(=O)c2ccc(C)o2)c1 (centres undefined)	Peg3 promoter 62
CCCCn1c(=NC(=O)c2ccco2)c(C(=O)OCC)cc2c(=O)n3cccc(C)c3nc21	none
NC(=S)NN=Cc1nccc2ccccc12	KKLEB tox -74, CF NFkB inh 87, EBV LMP1 NFkB 82
O=C(NC1(Cc2ccccc2)CCN(Cc2ccc(-c3ccccc3)cc2)C1=O)c1ccccc1 (centres undefined)	Peg3 promoter 85
CC(=NNC(=S)N1CCC1)c1ccccn1	EBV LMP1 NFkB 50, Shn3 inh set2 92
CCCCN1CC(COCc2ccccc2)Oc2cccc(Oc3ccc(F)cc3)c2S1(=O)=O (centres undefined)	none
CC1CCCN(S(=O)(=O)c2ccc(C(=O)Nc3nnc(C4CC4)o3)cc2)C1 (centres undefined)	none
Cc1ccc(S(=O)(=O)NCC(=O)OC(C)C(=O)NC2CCCCC2C)cc1C (centres undefined)	none
Cn1c(=O)c2c(SCC(=O)N3CCCc4ccccc43)nc(CC(C)(C)C)nc2n(C)c1=O	HIF-2a inh 53
COC(=O)c1ccc(-n2c(C)cc(C(=O)CCl)c2C)cc1	Peg3 promoter 82
Cc1ccc(Nc2cc(C)nn2-c2nc(C)cc(=O)[nH]2)cc1	CF NFkB inh 52, HIF-2a inh 40, Peg3 promoter 108
N/C(=N\OC(=O)c1cccc(Br)c1)c1ccccn1	EBV LMP1 NFkB 45
Cc1csc(SCC(=O)N(C)C2CCS(=O)(=O)C2)n1 (centres undefined)	none
O=C1C(Cl)=C(N2CCCCC2)C(=O)C(Cl)=C1c1cnc(N2CCCCC2)s1	HIF-2a inh 45, Peg3 promoter 58
CC(=NNC(=S)N1CCCC1)c1ccccn1	EBV LMP1 NFkB 57
COc1ccc(C(CCNCc2ccccc2)c2ccc(F)cc2)cc1 (centres undefined)	none
CCc1nnc(NC(=O)C2CCCN(S(=O)(=O)c3ccc(OC)cc3)C2)s1 (centres undefined)	none
Cc1c(-c2ccccc2)[n+](=O)c2c(n1[O-])CCCCC2	none
Cc1cn([C@H]2C[C@H](O)[C@@H](/C=C/C(=O)NCc3cccc4ccccc34)O2)c(=O)[nH]c1=O	KKLEB tox -52, CF NFkB inh 81 (no result: EBV LMP1 NFkB)
COc1cc(OC)c(OC)cc1/C=C1\CC(C)C/C(=C\c2cc(OC)c(OC)cc2OC)C1=O (centres undefined)	Peg3 promoter 58, Shn3 inh set2 94
O=C(COC(=O)CNC(=O)c1ccc(Cl)c([N+](=O)[O-])c1)NC(=O)c1ccccc1	none
O=C(N/N=C/c1ccccn1)c1cc(-c2ccccc2)nc2ccccc12	Peg3 promoter 65.5 (no result: EBV LMP1 NFkB)
Cc1ccc(-c2cc(C(=O)Nc3ccccc3C(N)=O)c3ccccc3n2)o1	Peg3 promoter 52.2 (no result: EBV LMP1 NFkB)
Cc1cc(CN2CCC(n3nccc3NC(=O)c3ccccc3C)CC2)n[nH]1	none
COc1cc(C(=O)N2CCC(NC(=O)C(Cc3ccccc3)NC(C)=O)CC2)cc(OC)c1OC (centres undefined)	Peg3 promoter 58
CC(=O)c1cccc(NC(=O)CSc2ncc(C(=O)Nc3ccccc3)c(=O)n2C)c1	Peg3 promoter 110
